Drawing on PubChem BioAssay AID1832 (Broad Institute, 2009), this text covers activity score (negative = inhibition of binding) for 46 molecules.

In all, about 300,000 compounds went through this assay and about 1,100 (0.37%) were called active. Many of the other results were omitted from the sample, so actives are more common in it than they were. A number with no mark means an inactive call.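 Rule for the calls: active = inhibition past about -25% in most replicates, and total fluorescence under double the plate's negative control median (limit read from the data); inconclusive = replicates evenly split on the limit, or fluorescence at least double controls; inactive = too little inhibition in most replicates.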

Zinc finger protein mex-5 (Caenorhabditis elegans), sequence (Q9XUB2 whole entry, looked up): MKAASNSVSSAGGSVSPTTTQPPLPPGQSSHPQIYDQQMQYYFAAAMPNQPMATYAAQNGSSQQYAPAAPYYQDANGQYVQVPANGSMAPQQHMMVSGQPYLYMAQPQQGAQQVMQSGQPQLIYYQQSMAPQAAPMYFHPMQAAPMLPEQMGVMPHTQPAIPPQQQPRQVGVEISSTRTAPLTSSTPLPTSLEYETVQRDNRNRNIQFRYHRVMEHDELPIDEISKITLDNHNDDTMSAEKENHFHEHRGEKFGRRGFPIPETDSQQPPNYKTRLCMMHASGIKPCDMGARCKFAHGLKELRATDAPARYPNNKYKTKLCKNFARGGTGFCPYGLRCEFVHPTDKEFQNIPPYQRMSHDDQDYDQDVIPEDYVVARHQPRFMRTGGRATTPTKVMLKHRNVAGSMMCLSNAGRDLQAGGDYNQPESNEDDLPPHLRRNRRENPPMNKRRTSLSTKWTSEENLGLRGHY

The test concerns the target Zinc finger protein mex-5 (Caenorhabditis elegans) (UniProt Q9XUB2). Description: MEX-5 zinc finger RNA-binding disruptors – biochemical, C. elegans, fluorescence polarization, MLPCN library, primary screen (AID 1832).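 Note: 0% = DMSO and -100% = 5 µM competing unlabeled TCR2 RNA.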 Conditions: MEX-5/FITC-TCR2 RNA binding, at 10 µM, active compounds read low. In general terms: Polarisation of emitted light reports the rotation of a fluorescent probe.
As to `Cc1c(NC(=O)c2coc(=O)c(Br)c2)c(=O)n(-c2ccccc2)n1C`, the activity score (negative = inhibition of binding) is -44.8% (active).

Take `COc1ccc(C(=O)/C=C/c2ccc(-c3ccccc3)cc2)cc1CSCC(=O)O`: the activity score (negative = inhibition of binding) was -31.8% (active).

Take `Cc1nn(C(C)C(=O)N2CCOCC2)c(=O)c2nn(-c3ccccc3)c(C)c12` (stereo unspecified): the activity score (negative = inhibition of binding) was -34.7% (active).

Turning to `Oc1[nH]c2ccc(Br)cc2c1N=Nc1nn[nH]n1`, the activity score (negative = inhibition of binding) was -74.2% (active).

For the molecule `C=CCOc1ccccc1NC(=O)CN1C(=O)CNC1=O`, the activity score (negative = inhibition of binding) is 1.49%.

`CCOc1ccc(N=Cc2c(O)n(-c3cccc(C)n3)c(=O)c3ccccc23)cc1`: the activity score (negative = inhibition of binding) was -1.96%.

On to `NC(=O)c1nsc(C(=O)N(CCCN2CCOCC2)C(C(=O)NC2CCCCC2)c2ccc(Cl)cc2)c1N` (stereo unspecified), for which the activity score (negative = inhibition of binding) is -0.973%.

On to `COc1ccc(/C=C2\SC(=S)N(CCC(=O)Nc3ccccn3)C2=O)cc1OC`, for which the activity score (negative = inhibition of binding) is -2.36%.

Take `COCC(=O)N=Nc1c(O)[nH]c2ccccc12`: the activity score (negative = inhibition of binding) was -1.5%.

For the molecule `CCC1=C(C(=O)OC)C(c2cc(OC)ccc2OC)C(C#N)=C(N)O1` (stereo unspecified), the activity score (negative = inhibition of binding) is -1.18%.

Consider `O=C(Nc1cccc2c1N(C(=O)c1ccco1)CCC2)c1ccco1`, for which the activity score (negative = inhibition of binding) is -0.00473%.

Regarding `CCCNC(=O)N1CCC(c2ccc3c(c2)OCO3)CC1`, the activity score (negative = inhibition of binding) was 2.15%.

Turning to `COc1ccc(-c2nc(CS(=O)CC(=O)NCc3ccccc3)c(C)o2)cc1OC` (stereo unspecified), the activity score (negative = inhibition of binding) was 2.34%.

As to `COc1ccc(-c2n[nH]c3c2CN(C(=O)c2ccc(F)cc2)CC3)cc1`, the activity score (negative = inhibition of binding) is 0.485%.

With `Cc1ccc(Cl)cc1-c1ccc(/C=N/n2cnnc2)o1`, the activity score (negative = inhibition of binding) was 0.0863%.

For the molecule `CN1CCN(/N=C/c2ccc(-c3ccc([N+](=O)[O-])cc3)o2)CC1`, the activity score (negative = inhibition of binding) is 2.18%.

With `CCOC(=O)c1sc2nc(CSc3ccccc3)[nH]c(=O)c2c1C`, the activity score (negative = inhibition of binding) is 3.85%.

Regarding `O=C(Nc1cc2c3c(c1)C1CCCC1CN3CC1CCCC21)c1ccc([N+](=O)[O-])cc1` (stereo unspecified), the activity score (negative = inhibition of binding) is 0.805%.

As for `COc1ccc(-c2cc(=O)c3c(O)cc(O[C@@H]4O[C@H](CO[C@@H]5O[C@@H](C)[C@H](O)[C@@H](O)[C@H]5O)[C@@H](O)[C@H](O)[C@H]4O)cc3o2)cc1O`, the activity score (negative = inhibition of binding) was 0.902%.

With `CC(C)(C)N(Cc1ccccc1)C(=O)c1ccncc1`, the activity score (negative = inhibition of binding) was 0.0862%.

Turning to `O=C(N/N=C\c1ccc(-c2ccc(Cl)c(Cl)c2)o1)C(=O)N1CCCC1`, the activity score (negative = inhibition of binding) is -55.2% (active).

In the case of `CCn1nc(C)c(NC(=O)/C=C/c2ccc(OC)c(COc3ccc(Br)cc3)c2)c1C`, the activity score (negative = inhibition of binding) is -2.54%.

Turning to `Cc1ccc(O)c(CCc2ccccc2)n1`, the activity score (negative = inhibition of binding) was -3.03%.

Consider `CN(C)/C=C1/Nc2ccccc2C1=O`, for which the activity score (negative = inhibition of binding) was -9.39%.

With `Cc1cccc(N=Nc2c(O)[nH]c3ccc(F)cc23)c1`, the activity score (negative = inhibition of binding) was -37.8% (active).

For `Cc1cc(C)c(/C=C2\C(=O)Nc3ccccc32)[nH]1`, the activity score (negative = inhibition of binding) was -49.3% (active).

Consider `CC(=O)Nc1ccc(Nc2nc3c(S(=O)(=O)c4ccc(C)c(C)c4)nnn3c3ccccc23)cc1`, for which the activity score (negative = inhibition of binding) is -3.46%.

As to `NC(=O)Cc1ccc2sc(-c3ccccc3)nc2c1`, the activity score (negative = inhibition of binding) was -1.64%.

Consider `C[C@@H](C(=O)Nc1ccc2ccccc2c1)[C@@H]1C[C@@]1(C)[C@@H](NC(=O)c1cccnc1)c1ccccc1`, for which the activity score (negative = inhibition of binding) was 2.99%.

As to `O=c1[nH]c(CN2CCOCC2)nc2scc(-c3ccccc3)c12`, the activity score (negative = inhibition of binding) is 1.42%.

Take `COc1ccc(Cn2c(-c3ccc(Cl)cc3)c[n+]3ccccc23)cc1`: the activity score (negative = inhibition of binding) was 2.75%.

Turning to `Brc1cc(/C=N/n2cnnc2)oc1Br`, the activity score (negative = inhibition of binding) is 0.986%.

In the case of `Cc1nn(C(C)C(=O)NCCC2=CCCCC2)c(=O)c2nn(-c3ccccc3)c(C)c12` (stereo unspecified), the activity score (negative = inhibition of binding) is -2.35%.

With `Cc1ccc(Cn2c(=N)c(S(=O)(=O)c3ccc(C)cc3)cc3c(=O)n4ccccc4nc32)cc1`, the activity score (negative = inhibition of binding) was 6.5%.

Take `O=C(Nc1c2c(nn1-c1cccc(Cl)c1)CS(=O)(=O)C2)c1cccs1`: the activity score (negative = inhibition of binding) is -4.55%.

Turning to `O=C(NCCCN1CCOCC1)C1CCCN(S(=O)(=O)N2CCCCC2)C1` (stereo unspecified), the activity score (negative = inhibition of binding) was 0.135%.

For `COc1ccc(NC(=O)c2cn(-c3ccccc3)nc2SC)cc1`, the activity score (negative = inhibition of binding) was 2.01%.

`COc1ccc(NC(=O)CCn2ccnc2)c(OC)c1`: the activity score (negative = inhibition of binding) is -0.322%.

Take `COc1ccc(CCNS(=O)(=O)c2cc3c(cc2C)NC(=O)CO3)cc1OC`: the activity score (negative = inhibition of binding) is 0.926%.

As to `Cc1cc(C)nc(NNC2=CC(=O)CC(C)(C)C2)n1`, the activity score (negative = inhibition of binding) was -66.2% (active).

For the molecule `COc1cc(/C=C2/C(=O)ON=C2C)ccc1OCc1cccc(F)c1`, the activity score (negative = inhibition of binding) was -9.55%.

`CCN1C(=NCC(C)C)N[C@@H](CCc2ccccc2)[C@H](C(=O)NCC(C)C)[C@H]1C`: the activity score (negative = inhibition of binding) was 0.663%.

For `Cc1cccn2c(=O)c3cc(C(=O)NCCN4CCOCC4)c(=N)n(Cc4cccnc4)c3nc12`, the activity score (negative = inhibition of binding) is -41.6% (active).

`CCN(CC(=O)Nc1ccc2c(c1)OCCO2)Cc1cc(=O)oc2cc(C)c(C)cc12`: the activity score (negative = inhibition of binding) is -1.63%.

For `COc1ccc(/C=C2/C(=O)N(c3ccccc3)N=C2C)c(OC)c1`, the activity score (negative = inhibition of binding) was 1.89%.

Take `COc1ccc(/C=C2\SC(=S)N(CCC(=O)Nc3cccc(C(=O)O)c3)C2=O)cc1OC`: the activity score (negative = inhibition of binding) was -1.23%.
